Data on 16 molecules can be found in PubChem BioAssay (NCI).

About 83,000 compounds went through this panel and 20% of them were active in at least one assay; those are over-represented in the sample as a whole.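 How to read the values: 0–100, growth inhibition (40 = 60% inhibited); 0, no net growth; -100 to 0, cell death (-40 = 40% of starting cells died; -100 = all dead).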 Unmarked numbers belong to inactive results. Calls of active or inactive are those of the source. Rule for the calls: active = growth percent below 10; inactive = the rest.

Assay in all cases: NCI-60 one-dose screen, 48 h (100 = growth as untreated, 0 = no growth, -100 = all killed)
Holding throughout (settings): 10 µM

The subject of assay [1] is T-47D breast.
For assay [2], the system named is BT-549 breast.
Assay [3] deals with MDA-MB-435 melanoma.
Assay [4] concerns SW-620 colon.
For assay [5], the system named is MCF7 breast.
The subject of assay [6] is HCT-116 colon.
The subject of assay [7] is HCC-2998 colon.
For assay [8], the system named is KM12 colon.

Turning to `COC(=O)[C@]12CC[C@@H](C)[C@H](C)[C@@H]1C1=CC[C@@H]3[C@@]4(C)C[C@@H](O)[C@H](O)[C@@](C)(CO)[C@@H]4[C@H](O)C[C@@]3(C)[C@]1(C)CC2`, the growth in assay [1] is -47.1% (active); in assay [2] it was -66.1% (active); in assay [3], -66.9% (active); in assay [4], -54.1% (active); in assay [5], -24.3% (active); in assay [6], -82.3% (active). For the same molecule, the growth in assay [7] is -89.2% (active); in assay [8], -74.2% (active).
Take `CCCCCCCOc1cccc(/C=C2/C(=O)N=C3SCCCN32)c1`: the growth in assay [1] was 0.89% (active); in assay [2], 51.3%; in assay [3] it was 56.4%; in assay [4], 76.6%; in assay [5] it was 29.4%; in assay [6] it was 39.9%. For the same molecule, the results for the growth in assay [7] and in assay [8] were 95.8% and 75.2%, respectively.
Consider `Cc1nc(Nc2nc3ccccc3o2)nc(-c2cccc([N+](=O)[O-])c2)c1C(=O)Nc1ccc(F)c(Cl)c1`, for which the growth in assay [1] was 5.31% (active); in assay [2], 19.4%; in assay [3], 8.91% (active); in assay [4], 9.75% (active); in assay [5], 3.7% (active); in assay [6] it was 6.76% (active). The growth was -25.6% (active) in assay [7] and -14.6% (active) in assay [8].
Turning to `c1ccc(CC(NCCNC(Cc2ccccc2)c2ccccc2)c2ccccc2)cc1` (stereo not drawn), the growth was 13.9% in assay [1]; 56.6% in assay [2]; 38% in assay [3]; 5.83% (active) in assay [4]; -7.95% (active) in assay [5]; -25.3% (active) in assay [6]. Moreover, the growth was 3.25% (active) in assay [7] and 16.3% in assay [8].
`O=C(O)c1ccccc1C(=O)c1cccc2c(F)cccc12`: the growth was 94.5% in assay [1]; 103% in assay [2]; 112% in assay [3]; 106% in assay [4]; 93.5% in assay [5]; 103% in assay [6]. The results for the growth in assay [7] and in assay [8] were 105% and 111%, respectively.
Consider `CCc1ccc(-c2nnc(COc3ccc(-c4nc5ccccc5[nH]4)cc3OC)o2)cc1`, for which the growth was 87.9% in assay [1]; 51.7% in assay [2]; 56.7% in assay [3]; 58.1% in assay [4]; 33.5% in assay [5]; 28.9% in assay [6]. Further, the growth is 81.6% in assay [7] and 58% in assay [8].
Regarding `CC(=O)Oc1c(C)c(C)c2c(c1C)CCC(C)(CC(=O)OCCCCCCCCCCC[P+](c1ccccc1)(c1ccccc1)c1ccccc1)O2` (stereo not drawn), the growth was -64.1% (active) in assay [1]; -91.4% (active) in assay [2]; -89.2% (active) in assay [3]; -68.2% (active) in assay [4]; -87.2% (active) in assay [5]; -95.6% (active) in assay [6]. For the same molecule, the results for the growth in assay [7] and in assay [8] were -61% (active) and -71.3% (active), respectively.
For `N=C(N)c1ccc(-c2ccc(-c3ccccc3)s2)cc1F`, the growth in assay [1] was -65.6% (active); in assay [2] it was -96.8% (active); in assay [3], -84.2% (active); in assay [4], -85.4% (active); in assay [5], -71.7% (active); in assay [6], -91.8% (active). The results for the growth in assay [7] and in assay [8] were -79.1% (active) and -86.1% (active), respectively.
Take `O=NN(CC(=O)N/N=C/C=C\c1ccccc1)CC(=O)N/N=C/C=C/c1ccccc1`: the growth in assay [1] is 89%; in assay [2], 123%; in assay [3], 103%; in assay [4], 104%; in assay [5], 69.6%; in assay [6], 96.2%. Besides, the growth in assay [7] is 119%; in assay [8], 109%.
For the molecule `NC(=O)C12C(=O)NC(=O)C1(C(=O)O)C21CCCC1` (stereo not drawn), the growth in assay [1] is 114%; in assay [2], 104%; in assay [3] it was 100%; in assay [4], 104%; in assay [5], 96.3%; in assay [6], 101%. Further, the growth in assay [7] was 114%; in assay [8], 113%.
Consider `CCn1nc(-c2ccccn2)c2cccnc2c1=S`, for which the growth in assay [1] was 42%; in assay [2], 104%; in assay [3] it was 81.2%; in assay [4] it was 79.4%; in assay [5] it was 7.88% (active); in assay [6], 17.1%. In addition, the growth in assay [7] is 72.4%; in assay [8], 72.8%.
On to `Cn1c(=O)c2[nH]c(C(O)c3ccc(Cl)cc3)nc2n(C)c1=O` (stereo not drawn), for which the growth was 101% in assay [1]; 93.6% in assay [2]; 101% in assay [3]; 89.5% in assay [4]; 96.6% in assay [5]; 95% in assay [6]. Further, the growth in assay [7] is 97.8%; in assay [8], 97.3%.
As to `COc1ccc(C2C=C(c3ccc(Cl)c(Cl)c3)N=C3SC(C)=CN32)cc1` (stereo not drawn), the growth in assay [1] is 68.3%; in assay [2], 89.9%; in assay [3] it was 90.6%; in assay [4] it was 91.4%; in assay [5] it was 47.1%; in assay [6], 14.4%. Moreover, the figures for the growth in assay [7] and in assay [8] were 108% and 81.6%, respectively.
Take `COc1ccc(Cn2cc3c(c2-c2ccccc2)CC(C)(C)c2cnoc2-3)cc1`: the growth in assay [1] was 30.7%; in assay [2], 46.2%; in assay [3], -16.6% (active); in assay [4], 13.6%; in assay [5], 17.1%; in assay [6], 22.9%. In addition, the results for the growth in assay [7] and in assay [8] were 77.4% and 29.1%, respectively.
Take `COc1cccc(-c2nnc(COc3ccc(-c4nc5ccc(C)cc5[nH]4)cc3OC)o2)c1`: the growth in assay [1] was 50.7%; in assay [2], 92.7%; in assay [3] it was 41.6%; in assay [4] it was 64.5%; in assay [5] it was 18.5%; in assay [6], 29.4%. The growth in assay [7] was 88.6%; in assay [8], 39.7%.
Consider `c1ccc(C2CCCCC2)c(OCCCCCN2CCNCC2)c1`, for which the growth in assay [1] was 28%; in assay [2], 72.4%; in assay [3], 47.2%; in assay [4], 11.3%; in assay [5], -34.4% (active); in assay [6], -7.58% (active). Moreover, the figures for the growth in assay [7] and in assay [8] were -68.8% (active) and 35.6%, respectively.
